Compound activity as filed in PubChem.
In the library only some 2.2% were active in any assay of this set; here they are far more common.
FUS suppressor = FUS proteinopathy suppression in yeast. AID 1347120. Potency, µM (highest dose often 76.6 µM), actives largely listed as activators. S. cerevisiae FUS-expressing, growth rescue, OD600, 24 h. actives 0.24% (n = 390,000);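 further: plate controls were DMSO vehicle for no effect and reference control for full effect; nearly all actives have a fitted effect of over 55% in size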
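Steps: raffinose overnight preculture; dilution to OD 0.005 in 2% galactose minimal medium; compound addition (concentration series); 24hr at 30C, 99% humidity; absorbance read at 600 nm.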
TDP-43 yeast inh = rescues yeast growth from TDP-43 toxicity; TDP-43 expressing yeast growth rescue, BacTiter-Glo, 24 h; Potency, µM (titrated, usually from 46.1 µM), inactives show at the top dose growth rescue (activation), actives largely listed as activators; actives 1.8% (n = 410,000); AID 652104; further: % of control where 0% means no effect; nearly all actives have a fitted effect of over 50% in size
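Yeast cells expressing TDP-43 under galactose induction are exposed to compounds for 24 hr at 30 deg C. BacTiter-Glo luminescence measures growth, so protective compounds score as activators.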
Abeta yeast res = compounds reversing amyloid beta toxicity in yeast. yeast expressing A-beta42, growth rescue, OD600, 48 h; response scale: 0% DMSO, 100% iron-clioquinol control. Potency, µM (highest dose often 46.1 µM), usual class: activators. actives 0.063% (n = 410,000). AID 1347071; further: nearly all actives have a fitted effect of over 55% in size
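Growth rescue measured by 600 nm absorbance after 48 h yeast culture at 30 C with compound. Values normalized between DMSO and an equimolar ferric chloride plus clioquinol control.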
Mito fusion yeast = blocks mitochondrial division or promotes mitochondrial fusion. S. cerevisiae fusion-defective mutant growth rescue, CellTiterGlo 48 h. Potency, µM (highest dose often 46.1 µM), without a hit: top-dose growth rescue (activation), hits mostly activators. actives 0.23% (n = 320,000). AID 485298; further: % of control where 0% means no effect; nearly all actives have a fitted effect of over 45% in size
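Growth-rescue viability read-out: after 48 h at the non-permissive 37C in glycerol/ethanol YPEG, yeast mitochondrial fusion mutants are measured by CellTiterGlo luminescence; compounds (23 nl pinned per well) restoring growth score as division inhibitors or fusion activators.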
ERG-DNA inh = inhibitors of human ERG Ets domain-DNA interaction | P11308 | fluorescence polarization, His-ERG Ets domain / labelled DNA | Potency, µM (titrated, usually from 76.9 µM), inactives show at the top dose FP activity, negative = inhibition, actives largely listed as inhibitors | actives 0.028% (n = 370,000); active means well fitted inhibition curve with a large enough effect in the polarisation, with a control signal flat; inconclusive means small, poorly fitted or top-dose-only effect, or effect the other way, or a change in a side signal; inactive means no such curve, though single readings can be large or run the other way; the % refers to the polarisation;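 further: polarization taken with two DNA probes labelled with fluorescein and Texas red; % of control where 0% means no effect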
Target sequence (P11308 whole entry, looked up, the tested form may be a part): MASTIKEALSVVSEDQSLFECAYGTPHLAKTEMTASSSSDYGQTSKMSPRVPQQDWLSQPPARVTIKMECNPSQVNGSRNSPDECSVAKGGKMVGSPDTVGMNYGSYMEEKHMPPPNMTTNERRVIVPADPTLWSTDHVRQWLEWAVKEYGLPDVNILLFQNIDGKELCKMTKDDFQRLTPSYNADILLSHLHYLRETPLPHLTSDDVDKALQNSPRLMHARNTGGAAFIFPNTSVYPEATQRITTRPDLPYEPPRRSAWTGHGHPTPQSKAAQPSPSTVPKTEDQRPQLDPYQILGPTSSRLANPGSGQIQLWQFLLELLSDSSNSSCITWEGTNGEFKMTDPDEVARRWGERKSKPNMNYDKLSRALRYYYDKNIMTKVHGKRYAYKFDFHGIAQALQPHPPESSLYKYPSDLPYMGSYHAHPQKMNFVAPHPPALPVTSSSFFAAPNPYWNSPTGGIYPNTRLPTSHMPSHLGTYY
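His-tagged ERG Ets domain (1 uM in the protein solution; 300mM KCl, 50mM Tris-HCl, 1mM EDTA, 1mM DTT, pH 7.5) received compound, then a probe mix of 5 nM fluorescein-DNA and 100nM Texas-615-DNA. Fluorescence polarization was read for both dyes.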
aSyn yeast inh = rescues yeast growth from alpha-synuclein toxicity | Yeast expressing alpha-synuclein, growth rescue, BacTiter-Glo, 24 h | AID 652106 | actives 0.14% (n = 370,000) | Potency, µM (highest dose often 46.1 µM), inactives show at the top dose growth rescue (activation), most hits filed as activators; further: % of control where 0% means no effect; nearly all actives have a fitted effect of over 65% in size
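Screening used galactose-induced yeast with toxic alpha-synuclein levels, exposed to compound for 24 hr at 30 deg C. Cell growth, read with BacTiter-Glo luminescence, gave the measured signal.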
* hit, by the source's call; i = inactive; ? = inconclusive; . = no result shown; ! = not confirmed by another sample; [ ] = dose if it differs, or a comment. Unless noted, the call rests on the fitted dose curve; in most records, active means well fitted curve in the direction sought with a large enough effect; inconclusive means small, poorly fitted or top-dose-only effect, or another doubt; inactive means no such curve, though single readings can be large; an effect the other way counts as inactive or inconclusive. Potency means the concentration at half of the fitted maximal effect.

SMILES	FUS suppressor	TDP-43 yeast inh	Abeta yeast res	Mito fusion yeast	ERG-DNA inh	aSyn yeast inh
O=S1(=O)CCOCC(CO)N1Cc1cccc(Br)c1 (configuration not stated)	i	.	.	.	.	.
NC(=S)Nc1cc2ccccc2c2ccccc12	i	22.4µM*	i	-6.3%	-11.4%	0.3%
Cc1ccc(SCC(=O)c2c(C)nc3ccccn23)cc1	i	-15.8%[0.397 µM]	i	0.1%	-1.3%	-0.6%
Cc1ccc2onc(CC(=O)Nc3cc(F)ccc3F)c2c1	i	10µM*	i	.	-0.5%	.
COc1ccccc1NC(=O)CSC1=Nc2ccccc2C2=NC(CC(=O)NCc3ccc4c(c3)OCO4)C(=O)N12 (configuration not stated)	?	3.6%	i	.	-0.8%	.
Brc1ccc(CSc2nnc(-c3cccnc3)o2)cc1	i	-2.0%[9.22 µM]	i	17.7%	17.9%	0.9%
COc1ccc(CNC(=O)c2cc3sccc3n2C)cc1	i	35.5µM*	i	.	4.1%	.
COc1ccc(C(=O)Nc2ccc3c(c2)OCCO3)cc1Br	i	7.3%	i	-2.5%	-25.0%	-3.4%
O=C(N/N=C/C(Br)=C/c1ccccc1)C1CC1	i	22.4µM*	i	3.7%	-3.9%	10.3%
CCNC(=O)c1ccc(CSc2nc3ccccc3s2)cc1	i	14.1µM*	i	-4.8%	-8.6%	8.1%
Cc1c(C(=O)NCc2ccc3c(c2)OCO3)oc2ccc(Br)cc12	i	-15.9%	i	22.2%	-5.1%	-1.2%
CCC(C)c1ccc(NC(=O)CSc2nnc(-c3cccc(C)c3)n2C)cc1 (configuration not stated)	i	.	.	.	.	.
Cc1cc(C)cc(C(=O)O/N=C(\N)c2ccc(Br)cc2)c1	i	35.5µM*	i	14.8%	-3.0%	0.6%
Cc1cc2c(cc1C)-n1nnnc1C(N1CCN(c3ccccc3F)CC1)C(=O)N2 (configuration not stated)	i	7.1%	i	.	.	-4.5%
COc1ccccc1N1CCN(C(=O)c2ccc(-c3nc4ccccc4s3)o2)CC1	?	22.4µM*	i	18.1%	-3.7%	0.8%[1.84 µM]
CCOc1ccccc1NC(=O)Cc1coc2cc(C)ccc12	i	11.8%	i	27.5%	-3.7%	7.6%
CN(C)S(=O)(=O)c1cccc(C(=O)NC(=S)N(CCC#N)Cc2cccnc2)c1	i	4.5%[9.22 µM]	i	4.7%	-5.8%	-1.1%
COC(=O)c1cc(C)oc1C	i	.	.	.	.	.
O=C(CCCN1CCC(O)(c2cccc(C(F)(F)F)c2)CC1)c1ccc(F)cc1	i	-7.1%	i	23.1µM*!	5.5%	2.4%
O=C(c1ccc(Cl)cc1)N1CCN(c2ccc([N+](=O)[O-])c3ncccc23)CC1	.	.	.	23.1µM*	.	11.5%
CCOc1ccccc1-c1nc(-c2ccc(C)nc2OC)no1	?	20µM*	i	-3.2%	2.2%	8.8%
CCOc1ccc(NC(=O)c2ccc3c(SCC(=O)O)c4c(nc3c2)CCC4)cc1	i	-3.0%	i	.	5.1%	.
COc1cc(/C=C/c2cncc(/C=C/c3cc(OC)c(OC)c(OC)c3)c2)cc(OC)c1OC	.	.	.	.	.	0.4%
COC(=O)c1ccc(COC(=O)c2ccccc2OC)cc1	i	28.0%	i	11.5%	-3.1%	9.8%
Cc1ccc(Nc2nnc(SCC(=O)Nc3ccccc3[N+](=O)[O-])s2)cc1	i	-29.6%	i	-0.5%	-9.5%	-1.4%
SMILES	FUS suppressor	TDP-43 yeast inh	Abeta yeast res	Mito fusion yeast	ERG-DNA inh	aSyn yeast inh
Cc1ccc[n+](CC(=O)Nc2cccc([N+](=O)[O-])c2)c1	i	-1.4%	i	-0.2%	3.2%	1.1%
Cc1ccc(C)c(Sc2ccc(NC(=O)CCl)cc2)c1	i	8.91µM*	i	5.5%	0.1%	17.1%
O=C(NCc1ccco1)c1ccc2c(c1)N(Cc1ccccc1)C(=O)c1ccccc1S2	31.6µM*	15.0%	i	.	2.5%	.
Cc1cc(C=O)c(C)c2c1[nH]c1ccccc12	.	22.2%	i	.	-11.1%	-4.3%
CCCCNC(=O)C1(C(=O)C2CC2)CC(c2ccccc2C(F)(F)F)=NO1 (configuration not stated)	i	.	.	.	.	.
CCOC(=O)c1cc(-c2ccc(OC)cc2)n(CCC(=O)NCCc2ccccc2)c1C	?	31.6µM*	i	.	6.2%	.
Cn1c(=O)c2c(nc(CN3CCc4ccccc4C3)n2Cc2cccc(Cl)c2)n(C)c1=O	?	20µM*	i	-10.2%	10.8%	19.3%
CC(=O)c1sc(N/N=C\c2cccc(Br)c2)nc1C	?	17.8µM*	i	?	-0.9%	-11.2%
CC(C)CC(=O)NC(=S)Nc1ccccc1N1CCCC1	i	22.8%	7.08µM*	-4.2%	7.4%	9.5%
Cc1cccc(C(=O)O/N=C(\N)c2ccc(Br)cc2)c1	i	6.31µM*	i	18.3%	6.9%	-35.7%
CN(CC(=O)Nc1ccccc1Br)C(=O)CCSc1ccc(F)cc1	i	14.1µM*	i	8.7%	-6.0%	11.5%
COc1ccccc1N1CCN(C(=O)c2ccc(-c3ccc(Cl)cc3)o2)CC1	?	15.8µM*	i	?	-2.5%	3.4%
NC(=O)C1(N2CCCCC2)CCN(S(=O)(=O)c2cc(Cl)sc2Cl)CC1	i	-3.6%	i	28.2µM*	0.3%	-0.9%
O=C(OCC(=O)N1CCc2ccccc21)c1c2c(nc3ccccc13)CCCCC2	.	22.4µM*	i	?	.	-20.3%
Cc1cc(C)nc(Sc2ccc([N+](=O)[O-])cc2[N+](=O)[O-])n1	.	-2.8%	i	1.9%	-1.5%	-4.6%
Cc1ccc(NC(=O)C(=O)NCC(c2ccc3c(c2)OCO3)N2CCOCC2)cc1C (configuration not stated)	i	20.2%	i	.	-3.9%	.
